Among the data in the supplement of paper PMC10681739 are ETS1 binding intensity and RUNX1 binding intensity values, retold here.

The target in experiment [1] is T1, ETS1 (UniProt P14921).
T1 sequence: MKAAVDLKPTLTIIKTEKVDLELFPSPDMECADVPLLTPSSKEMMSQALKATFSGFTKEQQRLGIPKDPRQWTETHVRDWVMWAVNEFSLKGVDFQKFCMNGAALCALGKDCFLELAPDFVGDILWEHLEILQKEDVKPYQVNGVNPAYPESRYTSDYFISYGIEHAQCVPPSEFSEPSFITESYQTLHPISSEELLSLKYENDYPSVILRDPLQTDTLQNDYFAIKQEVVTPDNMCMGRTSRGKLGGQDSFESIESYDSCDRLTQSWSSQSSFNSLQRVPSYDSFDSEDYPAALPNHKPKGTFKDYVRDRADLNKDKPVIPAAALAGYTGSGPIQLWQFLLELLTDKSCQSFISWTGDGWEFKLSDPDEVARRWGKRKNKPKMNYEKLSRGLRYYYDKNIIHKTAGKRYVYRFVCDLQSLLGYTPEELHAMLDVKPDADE
In words: ETS1 binding intensity (PBM fluorescence), ETS1 alone (arbitrary fluorescence units); higher = stronger binding. The following applies: ETS1 concentration 1 nM; RUNX1 concentration 0 nM.

Experiment [2] deals with T1, ETS1. In words: ETS1 binding intensity (PBM fluorescence) in presence of RUNX1, normalised to ETS1-only experiment (arbitrary fluorescence units); higher = stronger binding. The following applies: ETS1 concentration 1 nM; RUNX1 concentration 25 nM.
Experiment [3] concerns the target RUNX1 (UniProt Q01196). In words: RUNX1 binding intensity (PBM fluorescence) in presence of ETS1, normalised to RUNX1-only experiment (arbitrary fluorescence units); higher = stronger binding. The following applies: RUNX1 concentration 2 nM; ETS1 concentration 25 nM. As to the method:
(§1)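 Cooperative gcPBM on 36-bp genomic probes with neighbouring ETS1 and RUNX1 sites. Recombinant human RUNX1 (2 nM) was incubated alone or with ETS1 (25 nM) and detected with anti-RUNX1 antibody plus Alexa488 secondary. Values are medians over 4 replicate spots; the RUNX1+ETS1 data were normalised to the RUNX1-only data. The probes sit in constant array flanks that are not printed.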

Experiment [4] addresses RUNX1 (UniProt Q01196). In words: RUNX1 binding intensity (PBM fluorescence), RUNX1 alone (arbitrary fluorescence units); higher = stronger binding. The following applies: RUNX1 concentration 2 nM; ETS1 concentration 0 nM. The method, then: as §1
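Throughout, for RUNX1 binding intensity (PBM fluorescence) in presence of ETS1, normalised to RUNX1-only experiment: Full-length recombinant human ETS1 or RUNX1 bound to double-stranded 36-bp genomic probes on microarrays, detected by protein-specific primary antibody and Alexa488 secondary, spot fluorescence as median of four replicate spots.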
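Throughout, for RUNX1 binding intensity (PBM fluorescence), RUNX1 alone: Full-length recombinant human RUNX1 bound to double-stranded 36-bp genomic probes on a high-density microarray, scored as Alexa488 fluorescence per spot via anti-RUNX1 antibody, median of four replicate spots.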

Sequence of RUNX1 (Q01196 whole entry): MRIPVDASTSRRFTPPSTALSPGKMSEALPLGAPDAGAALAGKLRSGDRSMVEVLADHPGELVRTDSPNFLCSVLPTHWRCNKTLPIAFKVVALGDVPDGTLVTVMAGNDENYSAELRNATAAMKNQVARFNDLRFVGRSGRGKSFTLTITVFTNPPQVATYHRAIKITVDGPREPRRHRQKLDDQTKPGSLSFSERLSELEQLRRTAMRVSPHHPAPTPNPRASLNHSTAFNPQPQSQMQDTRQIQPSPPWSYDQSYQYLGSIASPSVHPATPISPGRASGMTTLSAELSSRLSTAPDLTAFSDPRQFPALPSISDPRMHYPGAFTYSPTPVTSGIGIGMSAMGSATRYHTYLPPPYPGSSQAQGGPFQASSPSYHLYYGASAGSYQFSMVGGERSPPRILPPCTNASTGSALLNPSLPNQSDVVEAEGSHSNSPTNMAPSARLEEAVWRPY

AACGGACCCGGAAGGGGCAGGTCTTGTGGGCGGGTC: the ETS1 binding intensity in the experiment with ETS1 [1] was 814; with ETS1 [2] it was 1420. Further, the RUNX1 binding intensity in the experiment with RUNX1 [3] amounted to 904.
For CTTGTGAAATGTATCCTGTGGTTGCCGGCTGAAGTG, in that order: 499, 419 and 1380.
In the same order, the values of TGCCTTCTACTCCGGAACTCAGACCGCTGCCTTCTA are 759, 979 and 946.
In the same order, the values of TTGACTCGGGAATGTCCGGTCGTGGTAAGCAGGGTG are 770, 858 and 999.
Take TGGAAGGCCGGAAAAGGTTTACCACCACACTCCGGT: the ETS1 binding intensity with ETS1 [1] turned out to be 1850; with ETS1 [2], 3690. Also, in the experiment with RUNX1 [3], the RUNX1 binding intensity was found to be 1320.
For TTCTGTAGCTTAGGATGTGGGTTTCTTTGTTTCTGA, in that order: 452, 1020 and 1030.
In the same order, the values of CCCCACATCCGGGGGCCGGGGCCGGGCTGTGGGCTT are 524, 516 and 2140.
For AAAACAAGGACTTCCGCCTCCCTGCGGTCCCTCCCC, in that order: 2140, 2730 and 1880.
Consider GAAGCTACTCTGGTTTCCTGTGGTTTTCTGAGCACT, for which the ETS1 binding intensity with ETS1 [1] turned out to be 597; with ETS1 [2] it was 1320. In addition, the RUNX1 binding intensity in the experiment with RUNX1 [3] amounted to 2900.
For GCCCGCCCCGGAAGTGCAAACTGTGTGGTCTGGCAG, in that order: 3980, 7090 and 1330.
For GACACGTCTTTGGAAGGATGTGGTTGCCGTGGGTTT, the ETS1 binding intensity with ETS1 [1] is 724; with ETS1 [2], 5580. In addition, the RUNX1 binding intensity with RUNX1 [3] worked out at 880.
For GGAGGAAGTGACACCCACCCACTGCCCCCGCAAGGT, in that order: 962, 987 and 963.
With CTCCGCCAGCCACCGGAACTGCGGCCCAGCAAAAAG, the ETS1 binding intensity in the experiment with ETS1 [1] worked out at 2590; with ETS1 [2], 2320. In addition, in the experiment with RUNX1 [3], the RUNX1 binding intensity was found to be 949.
In the same order, the values of CTGAGTGAGACAGGATGTGGGCAGACCTCTAACACA are 5110, 11000 and 3230.
For GTGCAGACAGGAAATAGCTGCTCTGCGGCAGCCCGA, in that order: 5830, 6350 and 1070.
In the same order, the values of ACCTTCTGTTCCCTTCCTCAGACCGCAGGCGAGATG are 367, 835 and 2230.
For CAGGTGTTCAGGAAACAAAACCACAGACTTTTTCAC, the ETS1 binding intensity in the experiment with ETS1 [1] was found to be 562; in the experiment with ETS1 [2] it was 2370. Moreover, the RUNX1 binding intensity with RUNX1 [3] worked out at 6800.
Consider TTGCTCGGCTTCCTGGAGCTGTGGTCCGTGTGGGCT, for which the RUNX1 binding intensity is 708 with RUNX1 [4] and 1020 with RUNX1 [3].
For the sequence CCTCACCCAGGAAGTGGCTGCGGCTGTCTCAGGGTT, the ETS1 binding intensity came to 2450 with ETS1 [1] and 3340 with ETS1 [2]. Besides, the RUNX1 binding intensity with RUNX1 [3] worked out at 1440.
For the sequence GAAGGAAGTGGAGACAGTAAGGGGAAACCACAAACC, the RUNX1 binding intensity in the experiment with RUNX1 [4] came out at 922; in the experiment with RUNX1 [3] it was 1190.
For GCCGCCGTTTCCTGATTGGTTGTGGGTGGCTACCTC, in that order: 834 and 1660.
For TCTCTACTTCCCATTATTTCTGTGGTTAATTTCACC, the RUNX1 binding intensity was found to be 10400 with RUNX1 [4] and 13500 with RUNX1 [3].
For GCTGGGCCATCCTGCCACATGCACCGCATCTCTGGG, in that order: 759 and 878.
For CCCATTTCCTGCTCTCCAGAGTTAACCACTGAAGTC, in that order: 1440 and 3490.
As to CTAAACCGGAAGCCGCCCCTCTGACCGCTCTAAAAC, the RUNX1 binding intensity with RUNX1 [4] was 1070; with RUNX1 [3], 2010.
For AGGTTCGTGGCAGGAAAGTTTGTGGCAGCAAAGCCT, in that order: 1190 and 1100.
For the sequence CCAGTGCAGAAACATCCCTCCTGCCGCAGCTTTGTC, the RUNX1 binding intensity in the experiment with RUNX1 [4] came out at 1020; in the experiment with RUNX1 [3] it was 896.
With CTAGCCAGGAAGATAAAGAAGAAACCACCAAAGAGA, the values for the RUNX1 binding intensity in the experiment with RUNX1 [4] and with RUNX1 [3] were 870 and 834, respectively.
As to TGAAGTTGGTGTTTTCCGGGGGCGGTTTTTCCATTG, the values for the ETS1 binding intensity in the experiment with ETS1 [1] and with ETS1 [2] were 504 and 451, respectively. Moreover, the RUNX1 binding intensity in the experiment with RUNX1 [3] is 969.
Regarding ATTGCTTCCGACGCTACTCCTGCCGGGTCACCACAG, the figures for the RUNX1 binding intensity with RUNX1 [4] and in the experiment with RUNX1 [3] were 785 and 1020, respectively.
Take TCATTCTCTGATAAAGGAAGTGGTTACAGCACAATT: the ETS1 binding intensity with ETS1 [1] came to 2910; in the experiment with ETS1 [2], 10200. Further, the RUNX1 binding intensity with RUNX1 [3] amounted to 1270.
As for GGCAGCCGATGCATCCTGCGGTGTGTGGCCCTCAGA, the figures for the RUNX1 binding intensity with RUNX1 [4] and with RUNX1 [3] were 787 and 1040, respectively.
For the sequence GCCATCCGCAGGACTCCGCGTTCTCGCGGTAAGTGG, the ETS1 binding intensity was determined as 384 with ETS1 [1] and 464 in the experiment with ETS1 [2]. Also, the RUNX1 binding intensity with RUNX1 [3] was 883.
For CCACCATCTTTCCGGCTCCCTCGCGACCACCACGAC, the RUNX1 binding intensity came out at 1410 with RUNX1 [4] and 1970 with RUNX1 [3].
For the sequence GCGCAAGCAGGAAGCGTTTGCGGTGATCCCGGCGAC, the results for the ETS1 binding intensity in the experiment with ETS1 [1] and with ETS1 [2] were 1890 and 9000, respectively. In addition, the RUNX1 binding intensity in the experiment with RUNX1 [3] was 2000.
In the same order, the values of TGGAAGAGGGCAGGAAGTGTTGTGGTCACTCCCACC are 4450, 28900 and 1530.
For GCCTGCACCCTAGTTCCGGTGTGGGTGGAGGGGCCG, in that order: 1040, 999 and 4850.
Regarding ACCAGAACTAAAGCGGATAGCGGTTAGAAACGCCCA, the RUNX1 binding intensity with RUNX1 [4] was found to be 872; with RUNX1 [3], 952.
In the same order, the values of GTGCCTTTTCATGTGGGATGTGGCTTCAAGGAGACC are 911 and 822.
Consider TGCATGCAACAGGAAGTGGGGTGTGGTTTGTTCTGG, for which the ETS1 binding intensity amounted to 11600 with ETS1 [1] and 39100 with ETS1 [2]. Besides, the RUNX1 binding intensity with RUNX1 [3] was 1890.
For the sequence GAAACGTCACCCAGAGGAAACCCACAAGGGGCGTGG, the RUNX1 binding intensity amounted to 875 with RUNX1 [4] and 836 with RUNX1 [3].
In the same order, the values of CAGAGGAAGCCCACCCCATAAAAGAACCACAGATAA are 1010 and 864.
In the same order, the values of TCCTATATACTTCCGTTTGCCTCGCGGTTTCTTTCT are 2730 and 4520.
For GAGGGAGCAGTTCCGGGTGCGGTGCGCGCCAGGGGC, in that order: 1650 and 2060.
Consider AGCTTTCCTTTTCCGGTTGCGGCGCCGCGCGTTGAT, for which the ETS1 binding intensity in the experiment with ETS1 [1] was found to be 1800; in the experiment with ETS1 [2] it was 1820. Moreover, the RUNX1 binding intensity with RUNX1 [3] was 2340.
